Reference: the supplement of paper PMC11006884
The full data set covers some 6,500 targets. This sample favours those with a hit. About 2% of all pairs of compound and target were hits.

Compound: COC(=O)C#Cc1ccccc1 [methyl 3-phenylpropiolate]
Assay: log2 ratio of iodoacetamide-alkyne labeling of the cysteine site, DMSO over compound (competition); higher = stronger covalent engagement of the cysteine by the compound, active = 1 or more
Settings: 500 µM; treatment time 1 h; system: HEK293T cell lysate
Procedure, shortened: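 Reporter intensities give each cysteine's log2 competition ratio as the mean of control channels over the mean of compound channels. The samples were HEK293T lysate (2 mg/mL) given vehicle or electrophile (500 µM, 1 h, ambient temperature), then iodoacetamide alkyne (1 h), followed by click coupling to sCIP-TMT reagents, pooling, trypsin digestion overnight at 37 °C, streptavidin enrichment, acid elution, Orbitrap Eclipse LC-MS/MS with FAIMS and FragPipe quantification. Duplicate channels and three replicates were run, and cysteines quantified in only one replicate were discarded.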

UniProt Q8NFF5, sequence (Q8NFF5 whole entry, looked up): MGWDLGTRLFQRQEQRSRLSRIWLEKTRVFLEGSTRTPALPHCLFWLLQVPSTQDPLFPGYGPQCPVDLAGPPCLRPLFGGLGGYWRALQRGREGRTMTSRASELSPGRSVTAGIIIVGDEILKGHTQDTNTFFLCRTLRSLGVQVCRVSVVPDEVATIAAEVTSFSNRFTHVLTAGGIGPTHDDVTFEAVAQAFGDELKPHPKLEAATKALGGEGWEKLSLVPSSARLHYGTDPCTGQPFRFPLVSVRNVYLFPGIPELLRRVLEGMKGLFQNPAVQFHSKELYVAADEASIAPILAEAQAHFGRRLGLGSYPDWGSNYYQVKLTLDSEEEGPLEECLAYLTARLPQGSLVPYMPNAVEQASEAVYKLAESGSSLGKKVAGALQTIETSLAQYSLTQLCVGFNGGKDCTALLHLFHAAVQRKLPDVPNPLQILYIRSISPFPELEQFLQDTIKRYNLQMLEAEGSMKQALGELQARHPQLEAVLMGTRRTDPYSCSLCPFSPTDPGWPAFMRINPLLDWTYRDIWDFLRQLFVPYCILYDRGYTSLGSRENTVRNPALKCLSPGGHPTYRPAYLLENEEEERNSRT
UniProt Q8WUM4, sequence (Q8WUM4 whole entry, looked up): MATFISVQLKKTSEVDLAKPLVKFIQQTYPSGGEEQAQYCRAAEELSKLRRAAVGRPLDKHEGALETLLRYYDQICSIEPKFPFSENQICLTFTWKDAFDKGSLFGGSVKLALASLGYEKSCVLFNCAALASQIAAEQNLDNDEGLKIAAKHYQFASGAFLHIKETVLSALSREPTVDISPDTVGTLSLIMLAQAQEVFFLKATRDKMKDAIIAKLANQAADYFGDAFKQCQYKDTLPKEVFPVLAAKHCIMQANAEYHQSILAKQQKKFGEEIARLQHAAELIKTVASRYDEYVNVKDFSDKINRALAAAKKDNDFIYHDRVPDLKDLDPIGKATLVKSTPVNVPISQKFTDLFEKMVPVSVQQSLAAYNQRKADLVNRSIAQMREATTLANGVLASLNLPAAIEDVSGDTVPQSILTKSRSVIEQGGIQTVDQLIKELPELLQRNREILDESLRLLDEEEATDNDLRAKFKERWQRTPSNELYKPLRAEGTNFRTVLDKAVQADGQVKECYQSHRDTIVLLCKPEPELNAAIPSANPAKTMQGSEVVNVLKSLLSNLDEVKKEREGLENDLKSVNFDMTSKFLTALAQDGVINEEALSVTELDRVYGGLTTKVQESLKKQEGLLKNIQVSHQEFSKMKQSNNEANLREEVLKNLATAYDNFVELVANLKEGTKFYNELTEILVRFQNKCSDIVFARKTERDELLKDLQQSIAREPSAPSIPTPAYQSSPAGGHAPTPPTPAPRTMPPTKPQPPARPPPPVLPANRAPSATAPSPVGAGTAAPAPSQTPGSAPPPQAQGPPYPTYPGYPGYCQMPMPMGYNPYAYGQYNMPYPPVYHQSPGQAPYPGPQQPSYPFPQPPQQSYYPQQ
UniProt Q8N5K1, sequence (Q8N5K1 whole entry): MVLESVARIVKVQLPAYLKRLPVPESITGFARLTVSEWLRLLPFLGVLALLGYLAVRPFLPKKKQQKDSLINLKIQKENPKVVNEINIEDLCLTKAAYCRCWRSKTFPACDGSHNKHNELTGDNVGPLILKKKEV
UniProt Q8WUB8, sequence (Q8WUB8 whole entry, looked up): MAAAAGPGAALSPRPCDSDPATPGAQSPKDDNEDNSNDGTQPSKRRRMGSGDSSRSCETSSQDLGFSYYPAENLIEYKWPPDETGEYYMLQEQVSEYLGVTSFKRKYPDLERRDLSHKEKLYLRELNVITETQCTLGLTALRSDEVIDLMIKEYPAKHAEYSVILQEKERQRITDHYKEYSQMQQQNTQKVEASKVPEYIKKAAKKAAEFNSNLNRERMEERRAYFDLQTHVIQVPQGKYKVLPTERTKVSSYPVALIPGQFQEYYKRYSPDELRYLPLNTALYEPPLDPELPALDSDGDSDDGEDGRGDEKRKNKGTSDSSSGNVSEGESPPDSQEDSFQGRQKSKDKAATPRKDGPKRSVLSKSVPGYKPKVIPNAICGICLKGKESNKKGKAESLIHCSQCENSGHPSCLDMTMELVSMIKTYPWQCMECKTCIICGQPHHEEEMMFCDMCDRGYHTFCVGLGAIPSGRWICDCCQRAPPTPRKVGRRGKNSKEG
UniProt Q8IY81, sequence (Q8IY81 whole entry, looked up): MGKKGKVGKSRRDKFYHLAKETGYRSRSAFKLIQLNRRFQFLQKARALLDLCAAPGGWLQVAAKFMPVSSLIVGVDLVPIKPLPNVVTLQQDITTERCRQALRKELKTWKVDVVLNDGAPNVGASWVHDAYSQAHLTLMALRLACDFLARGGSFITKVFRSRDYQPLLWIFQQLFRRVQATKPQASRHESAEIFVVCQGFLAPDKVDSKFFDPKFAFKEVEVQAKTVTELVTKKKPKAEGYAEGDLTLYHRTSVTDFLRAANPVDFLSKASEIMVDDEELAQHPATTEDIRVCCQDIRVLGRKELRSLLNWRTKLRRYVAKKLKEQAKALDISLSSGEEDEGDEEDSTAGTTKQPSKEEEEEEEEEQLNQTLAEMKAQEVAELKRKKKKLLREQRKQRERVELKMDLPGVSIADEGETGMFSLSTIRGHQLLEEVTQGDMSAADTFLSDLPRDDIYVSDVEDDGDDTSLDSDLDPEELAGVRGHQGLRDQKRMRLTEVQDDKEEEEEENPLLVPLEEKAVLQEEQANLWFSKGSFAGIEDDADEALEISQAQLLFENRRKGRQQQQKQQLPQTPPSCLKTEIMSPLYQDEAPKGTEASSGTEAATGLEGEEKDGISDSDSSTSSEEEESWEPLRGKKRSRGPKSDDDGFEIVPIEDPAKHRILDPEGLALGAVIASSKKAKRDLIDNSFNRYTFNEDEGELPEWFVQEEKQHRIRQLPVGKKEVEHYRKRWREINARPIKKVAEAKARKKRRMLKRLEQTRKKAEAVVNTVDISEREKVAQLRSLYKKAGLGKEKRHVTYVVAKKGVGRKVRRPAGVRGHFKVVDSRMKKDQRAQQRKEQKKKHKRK

| Target | log2 ratio of iodoacetamide-alkyne labeling |
| --- | --- |
| AKAP1 C147 (UniProt Q92667) | 1.02 (active) |
| TET2 C332 (UniProt Q6N021) | 0.594 (inactive) |
| WRNIP1 C39 (UniProt Q96S55) | -0.0706 (inactive) |
| PIK3R4 C899 (UniProt Q99570) | 0.087 (inactive) |
| NIPBL C1795 (UniProt Q6KC79) | -0.189 (inactive) |
| FLAD1 C499 (UniProt Q8NFF5) | 1.06 (active) |
| CISD2 C92 (UniProt Q8N5K1) | 0.0262 (inactive) |
| PDCD6IP C40 (UniProt Q8WUM4) | 0.812 (inactive) |
| AHCTF1 C521 (UniProt Q8WYP5) | 1.16 (active) |
| PNKP C516 (UniProt Q96T60) | 0.166 (inactive) |
| PHF10 C134 (UniProt Q8WUB8) | 0.0674 (inactive) |
| FTSJ3 C197 (UniProt Q8IY81) | 0.103 (inactive) |
| NKAP C349 (UniProt Q8N5F7) | 0.496 (inactive) |
